Active and inactive are the calls of the source. The calls were made as follows: active = hit-call score of the fitted dose curve at least 0.9, where 1 is the maximum; inactive = score below 0.9.
Biological target: human Phosphatase (PTEN), PTEN (gene 5728) (UniProt P60484)
Assay: ERF_TW_ENZ_hPTEN: Eurofins (ERF) Enzymatic LeadHunter Assay for human Phosphatase (PTEN)
Method: ERF_TW_ENZ_hPTEN is a biochemical, single-readout assay that uses extracted gene-proteins in a cell-free assay. Measurements were taken 1 hour after chemical dosing in a 96-well plate. See PTEN Human Phosphatase Enzymatic Assay, Panlabs.ERF_TW_ENZ_hPTEN is an assay component calculated from the ERF_TW_ENZ_hPTEN assay. It is designed to measure enzyme activity using a type of enzyme reporter as detected by fluorescence intensity with spectrophotometry technology.Data from the assay component ERF_TW_ENZ_hPTEN was analyzed at the assay endpoint, ERF_TW_ENZ_hPTEN, in the positive analysis fitting direction relative to DMSO as the negative control and baseline of activity. Using a type of enzyme reporter, loss-of-signal activity can be used to understand changes in enzymatic activity as they relate to gene PTEN. To generalize the intended target to other relatable targets, this assay endpoint is annotated to the phosphatase intended target family, where the subfamily is dual-specific phosphatase.
Human recombinant phosphatase PTEN expressed in E. coli is used. Test compound and/or vehicle is preincubated with 2 ug/ml enzymedouble dagger for 15 minutes at 37C in modified Tris-HCl buffer pH 8.5. The reaction is initiated by addition of 100 uM DiFMUP for 60 minutes. Determination of the amount of DiFMU formed is read spectrofluorimetrically at 358 nm/450 nm. […]

Chain of human Phosphatase (PTEN), PTEN (gene 5728) (P60484 whole entry, looked up): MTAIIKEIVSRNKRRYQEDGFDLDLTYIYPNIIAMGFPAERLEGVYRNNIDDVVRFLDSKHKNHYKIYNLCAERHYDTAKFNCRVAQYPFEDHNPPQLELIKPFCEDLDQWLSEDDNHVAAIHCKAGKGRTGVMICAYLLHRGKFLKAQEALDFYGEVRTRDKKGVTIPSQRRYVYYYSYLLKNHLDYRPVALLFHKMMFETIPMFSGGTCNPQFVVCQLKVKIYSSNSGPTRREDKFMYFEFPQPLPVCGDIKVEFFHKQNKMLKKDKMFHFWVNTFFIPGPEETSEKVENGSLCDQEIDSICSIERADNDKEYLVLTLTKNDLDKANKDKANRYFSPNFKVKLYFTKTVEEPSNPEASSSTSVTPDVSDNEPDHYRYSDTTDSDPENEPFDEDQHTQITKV

Structure (SMILES)	AC50
O=C(/C=C/c1ccc(O)cc1)CC(=O)/C=C/c1ccc(O)cc1	5 µM (active)

Reference: PubChem BioAssay AID2284128 (EPA ToxCast)
